From PubChem BioAssay (EPA / NIEHS) come the findings set out here.

Active and inactive are the calls of the source. How the source made its calls: active means hit-call score of the fitted dose curve at least 0.9, where 1 is the maximum; inactive means score below 0.9.

Chain of X-box-binding protein 1 (Homo sapiens) (P17861 whole entry, looked up): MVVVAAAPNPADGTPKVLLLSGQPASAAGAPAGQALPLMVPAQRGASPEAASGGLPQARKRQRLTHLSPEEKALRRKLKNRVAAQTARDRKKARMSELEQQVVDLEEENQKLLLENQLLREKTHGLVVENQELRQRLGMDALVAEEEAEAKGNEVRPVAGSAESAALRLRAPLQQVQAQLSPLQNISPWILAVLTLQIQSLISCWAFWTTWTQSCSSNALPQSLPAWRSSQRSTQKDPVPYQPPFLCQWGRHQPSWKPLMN

This test deals with X-box-binding protein 1 (Homo sapiens) (UniProt P17861). Put plainly: ATG_Xbp1_CIS: Attagene CIS-FACTORIAL HepG2 Assay for human X-box Binding Protein 1 (XBP1) (AID 2282972). The note with it: HepG2 XBP1 cis-element reporter, Attagene multiplex; actives raise or lower the signal. The protocol:
ATG_CIS is a cell-based, multiplexed-readout assay that uses HepG2, a human liver cell line, with measurements taken at 24 hours after chemical dosing in a 24-well plate.ATG_Xbp1_CIS is one of 52 assay component(s) measured or calculated from the ATG_CIS assay. It is designed to make measurements of mRNA induction, a form of inducible reporter, as detected with fluorescence intensity signals by Reverse transcription polymerase chain reaction (RT-PCR) and Capillary electrophoresis technology.Data from the assay component ATG_Xbp1_CIS was analyzed into 1 assay endpoint. This assay endpoint, ATG_Xbp1_CIS, was analyzed with bidirectional fitting relative to DMSO as the negative control and baseline of activity. Using a type of inducible reporter, measures of mRNA for gain or loss-of-signal activity can be used to understand the reporter gene at the transcription factor-level as they relate to the gene XBP1. Furthermore, this assay endpoint can be referred to as a primary readout, because this assay has produced multiple assay endpoints where this one serves a reporter gene function. To generalize the intended target to other relatable targets, this assay endpoint is annotated to the dna binding intended target family, where the subfamily is basic leucine zipper.
Human liver HepG2 cells are transiently transfected with multiple reporter transcription units (MRTUs) in 6-well plates using FuGene 6 reagent (Roche; 3 ml FuGene/1 mg DNA). The MRTU constructs are regulated by a cis-regulating element (promoter). […] A major difference between the CIS and TRANS system is that in CIS activities of endogenous TFs are measured, whereas the TRANS assay evaluates changes in activities of exogenous, chimeric NR-Gal4 proteins. […] At the end of 24 hour incubation, total RNA was isolated using TriZol reagent (Invitrogen). The isolated RNA is then reverse-transcribed using oligo(dT) primer and Mo-MLV reverse transcriptase (Invitrogen) with DNAse I (Ambion) treatment for 30 min. The one-tenth of the produced cDNA was amplified by PCR using Taq DNA polymerase (Invitrogen) and two reporter sequence-specific primers. The PCR products were fluorescently labeled by primer extension with 6-arboxyfluorescein (6-FAM) 5'-labeled reporter sequence-specific primer (2 min at 95 C, 20 s at 68 C and 10 min at 72 C) and these products were digested with 5U of HpaI (New England Biolabs) for 2h at 37 C. The fragments were purified using Qiaquick PCR columns (Qiagen), analyzed on an ABI 3130xL genetic analyzer (Applied Biosystems) with peak positions identified by using a set of X-rhodamine (ROX)-labeled MapMarker1000 molecular weight standards (BioVentures). The raw capillary electrophoresis data was processed using Attagraph software (Attagene).
For `COC(F)(C(F)F)C(F)(F)F` (stereo not given), the compound was classed as inactive.

As to `OCC1CCCO1` (stereo not given), the compound was classed as inactive.

For `OC(O)C(F)(F)C(F)(F)F`, the outcome was inactive.

Take `Nc1cc([N+](=O)[O-])cc(Cl)c1O`: the result was inactive.

Consider `FC(F)(F)C(F)(F)C(F)(F)CC1CO1` (stereo not given), for which the compound was classed as inactive.

Consider `CCN(CC)c1ccc(N=Nc2ccccc2)cc1`, for which the call was inactive.

On to `CN(N=O)C(=O)N[C@@H]1[C@@H](O)[C@H](O)[C@@H](CO)O[C@@H]1O`, for which the result was inactive.

On to `O=C(O)CCC(F)(F)C(F)(F)C(F)(F)F`, for which the result was inactive.

On to `CCn1c2ccccc2c2ccccc21`, for which the call was inactive.

Take `F[Si-2](F)(F)(F)(F)F`: the compound was classed as inactive.

For `CCC(=O)OC(C)c1ccccc1` (stereo not given), the outcome was inactive.

With `CC(C)=CCCC(C)O` (stereo not given), the compound was classed as inactive.

Regarding `NCC(F)(F)C(F)(F)C(F)(F)C(F)(F)C(F)(F)C(F)(F)C(F)(F)C(F)(F)F`, the outcome was inactive.

Turning to `CC(C)Nc1ccc(NC(C)C)c2c1C(=O)c1ccccc1C2=O`, the call was inactive.

In the case of `CCN(CC)c1ccc(C=O)c(O)c1`, the outcome was inactive.

As to `O=C=NCc1cccc(CN=C=O)c1`, the call was inactive.

Turning to `C=CC(=O)OCCC(F)(F)C(F)(F)C(F)(F)C(F)(F)F`, the outcome was inactive.

Regarding `O=S(=O)(O)CCC(F)(F)C(F)(F)C(F)(F)C(F)(F)C(F)(F)C(F)(F)C(F)(F)C(F)(F)F`, the outcome was inactive.

As to `Brc1nc2ccccc2s1`, the compound was called inactive.

In the case of `CCCC(=O)OCC(COC(=O)CCC)OC(=O)CCC`, the compound was classed as inactive.

In the case of `O=C(c1ccccc1)c1ccc(O)cc1O`, the result was inactive.

Regarding `CCCCCCCCCc1ccc(OCCO)cc1`, the compound was called inactive.

For `Cc1ccc(O)c(-n2nc3ccccc3n2)c1`, the outcome was inactive.

`CC(C)(C)c1cc(CCC(=O)OCC(COC(=O)CCc2cc(C(C)(C)C)c(O)c(C(C)(C)C)c2)(COC(=O)CCc2cc(C(C)(C)C)c(O)c(C(C)(C)C)c2)COC(=O)CCc2cc(C(C)(C)C)c(O)c(C(C)(C)C)c2)cc(C(C)(C)C)c1O`: the compound was classed as inactive.

`O=C1c2c(O)ccc(Nc3ccc(CCO)cc3)c2C(=O)c2c([N+](=O)[O-])ccc(O)c21`: the call was inactive.

Regarding `O=S(=O)(OCC(F)(F)F)C(F)(F)C(F)(F)C(F)(F)C(F)(F)F`, the outcome was inactive.

Broadly, the AC50 is the midpoint of the concentration-response curve, whichever way the signal moves. As to `CCN=C1C=CC(=C(c2ccc(N(CC)CC)cc2)c2ccc(N(CC)CC)cc2)c2ccccc21`, the AC50 is 1860 nM (active).

Consider `O=C(O)C(F)(F)C(F)(F)C(F)(F)C(F)(F)C(F)(F)C(F)(F)C(F)F`, for which the call was inactive.

Regarding `O=C(Cl)C(F)(F)C(F)(F)C(F)(F)C(F)(F)C(F)(F)C(F)(F)F`, the compound was called inactive.

Turning to `CC(C)OC=O`, the call was inactive.

For `O=C(O)C(F)(F)C(F)(F)C(F)(F)OC(F)(F)F`, the compound was called inactive.

Turning to `OCC(F)(F)C(F)(F)C(F)(F)CO`, the result was inactive.

On to `O=c1[nH]cccc1O`, for which the compound was classed as inactive.

`O=C(O)C(F)(F)C(F)(F)C(F)(F)C(=O)O`: the compound was called inactive.

`C=CC(=O)OCC(F)(F)C(F)(F)C(F)(F)C(F)(F)C(F)(F)C(F)(F)C(F)(F)C(F)F`: the call was inactive.

On to `CC(C)OC(=O)COc1ccc(Cl)cc1Cl`, for which the compound was classed as inactive.

In the case of `Cc1ccc(O)cn1`, the result was inactive.

On to `COc1ccccc1C=O`, for which the compound was called inactive.

As for `N#Cc1ccccc1O`, the outcome was inactive.

With `CCCCCCCCCCCCC[N+](C)(C)Cc1ccccc1`, the result was inactive.
